# PubChem BioAssay AID1159580 (chemical genetic matrix, 2015)
# The whole screen tested about 5,500 compounds, of which about 2,000 (36%) were called active. Another 18% or so got no clear call; they are omitted. The list shows a part of the results. Unmarked numbers belong to inactive results. Rule as the data show it: active = normalized growth mostly below about 0.91 (no sharp cut-off); inconclusive = no clear call, values can overlap the other calls; inactive = mostly above about 0.92.
# Assay: chemical genetic growth profiling, strain panel (AID 1159580);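 also: tested at 20 µM; growth read once vehicle control cultures reached saturation at 30 °C; 1 = growth at the plate median or of vehicle wells; lower values mean less growth of the strain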
# Details: S. cerevisiae deletion strains, growth OD
# [1] = locus YHR030C, strain SLT2, stronger effect = lower value
# [2] = locus YHR079C, strain IRE1, stronger effect = lower value
# [3] = locus YJL095W, strain BCK1, stronger effect = lower value
# [4] = locus YJR066W, strain TOR1, stronger effect = lower value
# [5] = locus YLR113W, strain HOG1, stronger effect = lower value
# [6] = locus YNL183C, strain NPR1, stronger effect = lower value
# [7] = locus YOR231W, strain MKK1, stronger effect = lower value
# [8] = locus YPL256C, strain CLN2, stronger effect = lower value
# [9] = locus YDR150W, strain NUM1, stronger effect = lower value
# [10] = locus YJL187C, strain SWE1, stronger effect = lower value
# [11] = locus YJR075W, strain HOC1, stronger effect = lower value
# [12] = locus YMR263W, strain SAP30, stronger effect = lower value
# [13] = locus YMR307W, strain GAS1, stronger effect = lower value
# [14] = locus YNL128W, strain TEP1, stronger effect = lower value
# [15] = locus YNL153C, strain GIM3, stronger effect = lower value
# [16] = locus YNL322C, strain KRE1, stronger effect = lower value
# [17] = locus YPL241C, strain CIN2, stronger effect = lower value
smiles,measurement,setting,value
O=C(O)/C=C/c1ccccc1,normalized growth,[1],0.834 (active)
same,normalized growth,[2],0.838 (active)
same,normalized growth,[3],0.862 (active)
same,normalized growth,[4],0.801 (active)
same,normalized growth,[5],0.722 (active)
same,normalized growth,[6],0.786 (active)
same,normalized growth,[7],0.823 (active)
same,normalized growth,[8],0.742 (active)
O=C(N/N=C\C=C\c1ccccc1)c1ccccc1-n1cccc1,normalized growth,"locus YAL013W, strain DEP1, stronger effect = lower value",0.96
same,normalized growth,"locus YBR229C, strain ROT2, stronger effect = lower value",0.979
same,normalized growth,"locus YDL101C, strain DUN1, stronger effect = lower value",0.993
same,normalized growth,[9],0.996
same,normalized growth,"locus YEL061C, strain CIN8, stronger effect = lower value",1
same,normalized growth,"locus YGR078C, strain PAC10, stronger effect = lower value",0.988
same,normalized growth,[1],0.925
same,normalized growth,"locus YHR087W, strain rtc3, stronger effect = lower value",0.93
same,normalized growth,[10],0.976
same,normalized growth,"locus YJR043C, strain POL32, stronger effect = lower value",1.01
same,normalized growth,[11],0.997
same,normalized growth,"locus YLR039C, strain RIC1, stronger effect = lower value",0.87
same,normalized growth,"locus YLR058C, strain SHM2 (second series), stronger effect = lower value",0.97
same,normalized growth,"locus YLR085C, strain ARP6, stronger effect = lower value",0.836
same,normalized growth,"locus YLR262C, strain YPT6, stronger effect = lower value",0.833
same,normalized growth,"locus YML094W, strain GIM5, stronger effect = lower value",0.939
same,normalized growth,"locus YMR219W, strain ESC1, stronger effect = lower value",0.99
same,normalized growth,[12],0.973
same,normalized growth,[13],0.713
same,normalized growth,[14],0.987
same,normalized growth,[15],1
same,normalized growth,"locus YNL298W, strain CLA4 (second series), stronger effect = lower value",0.928
same,normalized growth,[16],0.996
same,normalized growth,"locus YNR030W, strain Alg12, stronger effect = lower value",0.906
same,normalized growth,"locus YPL055C, strain LGE1, stronger effect = lower value",0.899
same,normalized growth,[17],0.948
same,normalized growth,"locus YPR135W, strain CTF4, stronger effect = lower value",0.795
O=C(O)/C=C/c1cnc[nH]1,normalized growth,"locus YAL040C, strain CLN3, stronger effect = lower value",1.01
same,normalized growth,"locus YCL061C, strain MRC1 (second series), stronger effect = lower value",1.01
same,normalized growth,[9],1.02
same,normalized growth,"locus YDR363W, strain ESC2, stronger effect = lower value",1.03
same,normalized growth,"locus YER002W, strain NOP16, stronger effect = lower value",1
same,normalized growth,[11],1.02
same,normalized growth,[12],1.01
same,normalized growth,[13],1.01
same,normalized growth,[14],1.01
same,normalized growth,[15],1.03
same,normalized growth,"locus YNL175C, strain NOP13, stronger effect = lower value",0.997
same,normalized growth,"locus YNL197C, strain WHI3, stronger effect = lower value",0.994
same,normalized growth,"locus YNL224C, strain SQS1, stronger effect = lower value",0.984
same,normalized growth,[16],1.03
same,normalized growth,"locus YOR083W, strain WHI5 (second series), stronger effect = lower value",1.01
same,normalized growth,[17],1.01
CC(=O)/C(=C\c1ccccc1)CC(=O)O,normalized growth,"locus YAL021C, strain ccr4, stronger effect = lower value",1
same,normalized growth,"locus YAL026C, strain drs2, stronger effect = lower value",0.995
same,normalized growth,"locus YAL030W, strain snc1, stronger effect = lower value",1
same,normalized growth,"locus YBL061C, strain skt5, stronger effect = lower value",1
same,normalized growth,"locus YBR009C, strain hhf1, stronger effect = lower value",0.986
same,normalized growth,"locus YBR023C, strain chs3, stronger effect = lower value",1
same,normalized growth,"locus YBR171W, strain sec66, stronger effect = lower value",0.992
same,normalized growth,"locus YBR231C, strain swc5, stronger effect = lower value",0.982
same,normalized growth,"locus YBR279W, strain paf1, stronger effect = lower value",0.999
same,normalized growth,"locus YCL011C, strain gbp2, stronger effect = lower value",0.988
same,normalized growth,"locus YCL016C, strain dcc1, stronger effect = lower value",0.991
same,normalized growth,"locus YCL061C, strain MRC1, stronger effect = lower value",0.994
same,normalized growth,"locus YCL069W, strain vba3, stronger effect = lower value",0.997
same,normalized growth,"locus YCR088W, strain abp1, stronger effect = lower value",0.998
same,normalized growth,"locus YDL005C, strain med2, stronger effect = lower value",0.998
same,normalized growth,"locus YDL040C, strain nat1, stronger effect = lower value",0.985
same,normalized growth,"locus YDR001C, strain nth1, stronger effect = lower value",0.992
same,normalized growth,"locus YDR069C, strain doa4, stronger effect = lower value",0.982
same,normalized growth,"locus YDR137W, strain rgp1, stronger effect = lower value",1.01
same,normalized growth,"locus YDR159W, strain sac3, stronger effect = lower value",0.97
same,normalized growth,"locus YDR195W, strain ref2",0.948
same,normalized growth,"locus YDR297W, strain sur2, stronger effect = lower value",0.994
same,normalized growth,"locus YDR334W, strain swr1, stronger effect = lower value",0.996
same,normalized growth,"locus YDR335W, strain msn5, stronger effect = lower value",0.996
same,normalized growth,"locus YDR392W, strain spt3, stronger effect = lower value",0.775
same,normalized growth,"locus YEL003W, strain gim4, stronger effect = lower value",0.992
same,normalized growth,"locus YEL037C, strain rad23, stronger effect = lower value",0.997
same,normalized growth,"locus YEL061C, strain CIN8 (second series), stronger effect = lower value",0.989
same,normalized growth,"locus YER015W, strain faa2, stronger effect = lower value",0.996
same,normalized growth,"locus YER016W, strain bim1, stronger effect = lower value",0.993
same,normalized growth,"locus YER111C, strain swi4, stronger effect = lower value",0.992
same,normalized growth,"locus YER155C, strain BEM2 (second series), stronger effect = lower value",0.923
same,normalized growth,"locus YFR010W, strain ubp6, stronger effect = lower value",0.994
same,normalized growth,"locus YGL167C, strain pmr1, stronger effect = lower value",0.993
same,normalized growth,"locus YGL173C, strain kem1, stronger effect = lower value",0.991
same,normalized growth,"locus YGL227W, strain vid30, stronger effect = lower value",0.991
same,normalized growth,"locus YGL240W, strain doc1, stronger effect = lower value",0.978
same,normalized growth,"locus YGL253W, strain hxk2, stronger effect = lower value",0.984
same,normalized growth,"locus YHR013C, strain ard1, stronger effect = lower value",0.956
same,normalized growth,"locus YHR027C, strain rpn1, stronger effect = lower value",0.996
same,normalized growth,[1],0.976
same,normalized growth,[2],0.954
same,normalized growth,"locus YHR142W, strain chs7, stronger effect = lower value",1.01
same,normalized growth,"locus YJL092W, strain hpr5, stronger effect = lower value",0.991
same,normalized growth,"locus YJL095W, strain BCK1 (second series), stronger effect = lower value",0.992
same,normalized growth,[3],0.967
same,normalized growth,"locus YJL115W, strain asf1, stronger effect = lower value",0.993
same,normalized growth,"locus YJL129C, strain trk1, stronger effect = lower value",0.984
same,normalized growth,"locus YJL154C, strain vps35, stronger effect = lower value",1
same,normalized growth,"locus YJL164C, strain tpk1, stronger effect = lower value",1
same,normalized growth,"locus YJL166W, strain qcr8, stronger effect = lower value",0.976
same,normalized growth,[10],0.997
same,normalized growth,[4],0.899
same,normalized growth,"locus YKL160W, strain elf1, stronger effect = lower value",1.01
same,normalized growth,"locus YKR026C, strain gcn3, stronger effect = lower value",0.986
same,normalized growth,"locus YKR091W, strain srl3, stronger effect = lower value",0.999
same,normalized growth,"locus YLL001W, strain dnm1, stronger effect = lower value",0.98
same,normalized growth,"locus YLL026W, stronger effect = lower value",0.991
same,normalized growth,"locus YLL041C, strain sdh2, stronger effect = lower value",1
same,normalized growth,"locus YLR027C, strain aat2, stronger effect = lower value",0.997
same,normalized growth,[5],0.972
same,normalized growth,"locus YLR221C, strain rsa3, stronger effect = lower value",1
same,normalized growth,"locus YLR258W, strain gsy2, stronger effect = lower value",0.992
same,normalized growth,"locus YLR262C, strain YPT6 (second series), stronger effect = lower value",1.02
same,normalized growth,"locus YLR320W, strain mms22, stronger effect = lower value",0.971
same,normalized growth,"locus YLR342W, strain FKS1, stronger effect = lower value",0.993
same,normalized growth,"locus YLR357W, strain rsc2, stronger effect = lower value",0.957
same,normalized growth,"locus YLR370C, strain arc18, stronger effect = lower value",0.998
same,normalized growth,"locus YLR384C, strain iki3, stronger effect = lower value",0.992
same,normalized growth,"locus YML120C, strain ndi1, stronger effect = lower value",1.01
same,normalized growth,"locus YMR058W, strain fet3, stronger effect = lower value",0.992
same,normalized growth,"locus YMR125W, strain sto1, stronger effect = lower value",0.955
same,normalized growth,"locus YMR129W, stronger effect = lower value",0.988
same,normalized growth,"locus YMR205C, strain PFK2, stronger effect = lower value",0.967
same,normalized growth,"locus YMR231W, strain pep5, stronger effect = lower value",0.995
same,normalized growth,"locus YNL071W, strain lat1, stronger effect = lower value",0.995
same,normalized growth,[6],0.927
same,normalized growth,"locus YNL209W, strain ssb2, stronger effect = lower value",1
same,normalized growth,"locus YNL248C, strain rpa49, stronger effect = lower value",0.982
same,normalized growth,"locus YNL322C, strain KRE1 (second series), stronger effect = lower value",0.991
same,normalized growth,"locus YNR049C, strain mso1, stronger effect = lower value",0.998
same,normalized growth,"locus YOR001W, strain rrp6, stronger effect = lower value",1
same,normalized growth,"locus YOR070C, strain gyp1, stronger effect = lower value",0.995
same,normalized growth,"locus YOR080W, strain dia2, stronger effect = lower value",0.99
same,normalized growth,"locus YOR083W, strain WHI5, stronger effect = lower value",1.02
same,normalized growth,"locus YOR106W, strain vam3, stronger effect = lower value",1.01
same,normalized growth,[7],0.969
same,normalized growth,"locus YOR265W, strain rbl2, stronger effect = lower value",0.993
same,normalized growth,"locus YOR270C, strain vph1, stronger effect = lower value",0.98
same,normalized growth,"locus YOR290C, strain snf2, stronger effect = lower value",0.981
same,normalized growth,"locus YPL051W, strain arl3, stronger effect = lower value",1.01
same,normalized growth,"locus YPL078C, strain atp4, stronger effect = lower value",1.01
same,normalized growth,"locus YPL106C, strain sse1, stronger effect = lower value",0.997
same,normalized growth,"locus YPL240C, strain hsp82, stronger effect = lower value",0.987
same,normalized growth,[8],0.968
